ADAM10 inh – inhibits human ADAM10. O14672. recombinant ADAM10, EDANS/DABCYL FRET peptide cleavage, 3 h. inhibition, % at 7 µM. actives 0.62% (n = 370,000). AID 720582;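 active = inhibition above a per-campaign cutoff equal to the mean of compounds falling between control-based bounds plus 3 SD, cut at about 20% in these data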
Target sequence (O14672 214-748 limits assumed): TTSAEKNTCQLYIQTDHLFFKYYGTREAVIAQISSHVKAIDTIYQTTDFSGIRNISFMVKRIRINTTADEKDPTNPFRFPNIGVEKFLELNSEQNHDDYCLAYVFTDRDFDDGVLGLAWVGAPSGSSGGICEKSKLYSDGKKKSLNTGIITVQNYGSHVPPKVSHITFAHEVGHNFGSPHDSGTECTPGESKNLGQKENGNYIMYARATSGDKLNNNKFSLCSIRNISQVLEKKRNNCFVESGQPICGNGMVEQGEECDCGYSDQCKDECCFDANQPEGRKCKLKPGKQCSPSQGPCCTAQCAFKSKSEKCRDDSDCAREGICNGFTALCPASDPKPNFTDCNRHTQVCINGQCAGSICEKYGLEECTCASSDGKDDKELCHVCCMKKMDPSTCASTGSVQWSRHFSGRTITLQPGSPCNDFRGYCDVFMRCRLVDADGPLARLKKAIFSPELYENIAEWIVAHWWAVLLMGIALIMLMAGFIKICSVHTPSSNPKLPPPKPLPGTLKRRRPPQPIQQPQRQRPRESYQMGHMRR
rCAG binder – molecules binding r(CAG) RNA repeats; actives 1.3% (n = 370,000); AID 651821; inhibition, % at 3 µM; r(CAG) RNA repeat, TO-PRO-1 dye displacement fluorescence;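 active = inhibition above the plate cutoff, the mean of all test compounds on that plate plus 3 SD, cut at about 35% in these data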;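 note: higher means more dye released from RNA so lower well fluorescence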
ADAM17 inh – ADAM17 inhibition, QFRET primary screen; P78536; inhibition, % at 6.95 µM; recombinant ADAM17, EDANS/DABCYL FRET peptide cleavage; actives 0.83% (n = 370,000);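 active = inhibition above the mean of compounds lying between control limits plus 3 SD, set per campaign, cut at about 8.5% in these data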
KLK7 zymogen act – activates the human kallikrein-7 zymogen | actives 0.9% (n = 370,000) | activation, % at 7 µM | P49862 | purified proKLK7, EDANS-DABCYL substrate fluorescence; 100% is mature enzyme control, 0% vehicle;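 active = activation above the mean of all tested compounds plus 3 SD, computed per campaign excluding outliers beyond control limits, cut at about 13% in these data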
NR3A LBD binder – NR3A (human) ligand-binding domain modulation. NR3A LBD differential scanning fluorimetry, Tm shift; 0% = protein alone, 100% = glycine-bound protein. Tm shift relative to glycine control, % at 25 µM. actives 2.5% (n = 340,000);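 active = melting temperature shift of at least 10% of the positive control shift, at one fixed dose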
AHR act – human AHR activation; P35869; AHR-responsive luciferase reporter cells, luminescence; activation, % at 5 µM; actives 2.5% (n = 320,000); AID 2796; in the data active = activation above about 47%
ADAM10 counter – ADAM10 inhibition, counter-screen for ADAM17 exosite hits | shares compounds with ADAM17 inh | recombinant ADAM10, EDANS/DABCYL FRET peptide cleavage, 3 h | inhibition, % at 6.95 µM | actives 47% (n = 2,900) | AID 743256;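 active = mean inhibition over the triplicate runs exceeds the activity threshold set in the earlier primary screen, cut at about 20% in these data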
ADAM17 confirm – human ADAM17 inhibition, confirmation; shares compounds with ADAM17 inh; recombinant ADAM17, EDANS/DABCYL QFRET peptide cleavage; inhibition, % at 6.95 µM; actives 65% (n = 2,900); AID 743257;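 active = mean inhibition across replicates above the hit cutoff set in the primary screen, cut at about 8.5% in these data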
Large screens that a line does not name were inactive (follow-up assays come after a bar, where shown). The list is not random: actives were taken first. Their share in the collection is about 7%.

CCOc1cc2c3c(c1)C1(C(=O)N3C(C)(C)C=C2C)C(C#N)=C(N)Oc2cc(O)ccc21 (centres undefined)	ADAM17 inh 9.0 | ADAM10 counter inactive | ADAM17 confirm 12
COC(=O)C1=C(C)N(C)C(=NCc2cccc(C(F)(F)F)c2)NC1c1cccc(Cl)c1 (centres undefined)	none (no result: NR3A LBD binder, AHR act)
O=C(Nc1ccc(Cl)c(Cl)c1)C1CCCN(c2nnc(-n3cccc3)s2)C1 (centres undefined)	ADAM17 inh 10.7 (no result: NR3A LBD binder, AHR act) | ADAM10 counter 30.4 | ADAM17 confirm 14.6
Cc1ccc(S(=O)(=O)N(C)C)cc1NC(=O)COC(=O)C1CC1	none
O=C(CCc1ccccc1)NCC1OCCc2ccccc21 (centres undefined)	none
CC(=O)c1ccsc1-c1c(C)cc2oc(=O)cc(-c3ccccc3)c2c1C	none (no result: AHR act)
Cc1ccccc1OCC(=O)Nc1ccc(S(=O)(=O)Nc2onc(C)c2C)cc1	none
COc1ccc(OC)c(S(=O)(=O)NCC2CCN(C(=O)C(=O)c3cc4ccccc4o3)CC2)c1	none (no result: NR3A LBD binder, AHR act)
O=C(NC1CCCCN(Cc2cccc(Cl)c2)C1=O)c1ccc(-c2ccccc2)cc1 (centres undefined)	none (no result: NR3A LBD binder, AHR act)
O=C(NCc1ccc(Cl)c(Cl)c1)c1cc(C2CCCCN2C(=O)C2CCCCC2)on1 (centres undefined)	ADAM17 inh 10 (no result: NR3A LBD binder, AHR act) | ADAM10 counter inactive | ADAM17 confirm inactive
N/C(=N\N=C\c1ccc(O)cc1)c1nonc1N	ADAM17 inh 10 | ADAM10 counter inactive | ADAM17 confirm 9.2
COC(=O)C[C@H]1CC[C@@H]2[C@@H](COc3ccc(NC(=O)Nc4ccccc4OC)cc3C(=O)N2C)O1	none (no result: NR3A LBD binder, AHR act)
O=C(CSc1nnc(-c2cccc(Cl)c2)n1Cc1ccco1)c1ccc(F)cc1	none (no result: NR3A LBD binder, AHR act)
O=C(NCCc1ccc(Cl)cc1)C1CCN(S(=O)(=O)c2cccs2)CC1	none
C=CCn1c(SCc2ccc(C(=O)O)cc2)nc2sc(C)c(C)c2c1=O	none
COc1ccc(C2Nc3ccccc3NC3=C2C(=O)CC(C)(C)C3)cc1OC (centres undefined)	none
CCCCOc1ccccc1C1NC(=O)CCC1[N+](=O)[O-] (centres undefined)	none
COc1ccccc1NCc1cc(=O)oc2c(C)c(O)ccc12	none
c1ccc(-c2nnc(-c3c[nH]c4ccccc34)nc2-c2ccccc2)cc1	ADAM17 inh 8.7 | ADAM10 counter inactive | ADAM17 confirm 8.8
Nc1nc(N)c(Br)c(Nc2ccc(Cl)c(Cl)c2)n1	ADAM17 inh 10.0 (no result: AHR act) | ADAM10 counter inactive | ADAM17 confirm inactive
CCCCN1CC(COCc2ccccc2)Oc2cccc(NCc3cc(OC)c(OC)c(OC)c3)c2S1(=O)=O (centres undefined)	none (no result: NR3A LBD binder, AHR act)
O=C(Nc1nc2ccccc2s1)C1CCCO1 (centres undefined)	none
FC(F)(F)COc1nc(N2CCOCC2)nc(N(c2ccccc2)c2ccccc2)n1	none
CCCCCCc1ccc(NC(=O)[C@@H]2CC=C[C@@H]3CCN(Cc4ccccc4)C(=O)[C@@H]32)cc1	none (no result: rCAG binder, KLK7 zymogen act, NR3A LBD binder, AHR act)
Cc1[nH]c2ccccc2c1C(=O)COC(=O)c1c(-c2ccccc2Cl)noc1C	ADAM17 inh 9.5, NR3A LBD binder 24 | ADAM10 counter 33 | ADAM17 confirm 18
Cc1ccc(/C=N\NC(=O)c2ccc(Cn3cc(Br)c([N+](=O)[O-])n3)o2)o1	none
O=C(NC(NC(=S)Nc1c(Cl)cccc1Cl)C(Cl)(Cl)Cl)OCc1ccccc1 (centres undefined)	ADAM17 inh 12, NR3A LBD binder 17 | ADAM10 counter 33 | ADAM17 confirm 16
CCOC(=O)C1=CCN(S(=O)(=O)c2ccc(C)cc2)C1c1cccs1 (centres undefined)	ADAM17 inh 11 (no result: NR3A LBD binder, AHR act) | ADAM10 counter inactive | ADAM17 confirm inactive
C=CCc1cccc(CNc2nc3ccccc3n2CCN2CCOCC2)c1O	ADAM17 inh 11.9 | ADAM10 counter inactive | ADAM17 confirm 9.3
CCC(C)[C@H]1CNC(=S)N1CCc1cccc2ccccc12 (some centres undefined)	ADAM17 inh 13 | ADAM10 counter inactive | ADAM17 confirm inactive
OC(c1ccccc1)(c1nc(-c2cc(F)cc(F)c2)cs1)C(F)(F)F (centres undefined)	ADAM17 inh 9.5 (no result: NR3A LBD binder, AHR act) | ADAM10 counter 40 | ADAM17 confirm 18
O=S(=O)(Nc1cccc2cccnc12)c1ccccc1	none
CCN(CC)c1ccc(NC(=O)/C=C/c2cc(Br)ccc2OC)cc1	ADAM17 inh 10, AHR act 55 | ADAM10 counter 27 | ADAM17 confirm 20
C/C(=N\NC(=S)NCc1ccccc1)c1ccc2ccccc2c1OC(F)F	ADAM17 inh 12 | ADAM10 counter inactive | ADAM17 confirm inactive
CC(=O)c1ccc(NC(=O)C(C)OC(=O)C2CCN(c3ccc(C(F)(F)F)cn3)CC2)cc1 (centres undefined)	ADAM17 inh 9.0 | ADAM10 counter inactive | ADAM17 confirm 9.1
CCOC(=O)c1c(NC(=O)Cn2nc(C(F)F)cc2C(F)F)sc(C)c1C	ADAM17 inh 9.1 | ADAM10 counter inactive | ADAM17 confirm 12.3
C[C@@H](CO)N(Cc1cn(Cc2ccccc2)nn1)S(=O)(=O)c1ccccc1Br	none (no result: NR3A LBD binder, AHR act)
O=C1Nc2ccccc2C12OCC(COc1ccc(Cl)cc1)O2 (centres undefined)	ADAM17 inh 10.9 | ADAM10 counter inactive | ADAM17 confirm inactive
CCCCCCCCN1C(=O)[C@@H](CC(=O)N2CCN(C(=O)OCC)CC2)C[C@@]2(C(=O)OC)C1=C[C@H](COCc1ccccc1)O[C@@H]2C	none (no result: NR3A LBD binder, AHR act)
CCCCCCSC1=C(C#N)C(=O)NC2(CCCCC2)S1	rCAG binder 70.2, ADAM17 inh 9.0 | ADAM10 counter inactive | ADAM17 confirm 9.0
COC(=O)[C@]12C[C@H](CC(=O)NCc3cccc(C(F)(F)F)c3)C(=O)N(Cc3ccc4c(c3)OCO4)C1=C[C@H](C(C)(C)C)O[C@@H]2C	ADAM17 inh 13 (no result: NR3A LBD binder, AHR act) | ADAM10 counter 54 | ADAM17 confirm 19
O[C@H]1C[C@H](c2ccccc2)N(CC2CCCCC2)C[C@@H]1n1cc(C2CC2)nn1	ADAM17 inh 9.0 (no result: NR3A LBD binder, AHR act) | ADAM10 counter 20.9 | ADAM17 confirm 12.5

Screening data as filed in PubChem.
